# Results taken from article PMC7862700, “An all-to-all approach to the identification of sequence-specific readers for epigenetic DNA modifications on cytosine”.
# How the values were obtained:
# Assay in all cases: DAPPL (digital affinity profiling via proximity ligation, sequencing); 10 mM Tris-HCl pH 7.5, 50 mM NaCl, 1 mM DTT, 4% glycerol, room temperature, 30 min; GST-TFs on glutathione beads, 16-mer random dsDNA library, 0.1% formaldehyde crosslink after washing; high values mean tight binding
# Settings in all cases: protein: recombinant; tags: N-terminal GST; dsDNA, one strand shown
# [1] = biological target: T1, SPIC (Homo sapiens, UniProt Q8N5J4 1-248)
# T1 sequence: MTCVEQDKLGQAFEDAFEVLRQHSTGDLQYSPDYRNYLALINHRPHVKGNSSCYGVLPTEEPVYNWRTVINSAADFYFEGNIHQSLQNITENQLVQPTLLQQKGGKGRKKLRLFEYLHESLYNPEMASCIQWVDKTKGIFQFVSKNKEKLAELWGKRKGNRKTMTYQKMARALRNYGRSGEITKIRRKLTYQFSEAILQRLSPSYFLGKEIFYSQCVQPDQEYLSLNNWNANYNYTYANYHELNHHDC
# Outline: (§1)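 Sequencing on an Illumina NextSeq500 followed washing, crosslinking with 0.1% formaldehyde, proximity ligation (BsaI/T4 ligase, 1 h, 37 °C) and PCR amplification of pools that had been incubated for 30 min at room temperature with 200 nmole of a random double-stranded 16-mer DNA library in Tris/NaCl/DTT/glycerol buffer. Each pool held DNA-barcoded human transcription factors, expressed in yeast as GST fusions and captured on glutathione beads, plus a tag-only sample. Binding signal is a hexamer's read frequency for a factor divided by its frequency in the tag-only sample.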
# [2] = biological target: SPIB (Homo sapiens, UniProt Q01892 1-262)
# Outline: as §1
# [3] = biological target: ELF4 (Homo sapiens, UniProt Q99607 1-663)
# Outline: as §1
# [4] = biological target: T2, ELK1 (Homo sapiens, UniProt P19419 1-428)
# T2 sequence: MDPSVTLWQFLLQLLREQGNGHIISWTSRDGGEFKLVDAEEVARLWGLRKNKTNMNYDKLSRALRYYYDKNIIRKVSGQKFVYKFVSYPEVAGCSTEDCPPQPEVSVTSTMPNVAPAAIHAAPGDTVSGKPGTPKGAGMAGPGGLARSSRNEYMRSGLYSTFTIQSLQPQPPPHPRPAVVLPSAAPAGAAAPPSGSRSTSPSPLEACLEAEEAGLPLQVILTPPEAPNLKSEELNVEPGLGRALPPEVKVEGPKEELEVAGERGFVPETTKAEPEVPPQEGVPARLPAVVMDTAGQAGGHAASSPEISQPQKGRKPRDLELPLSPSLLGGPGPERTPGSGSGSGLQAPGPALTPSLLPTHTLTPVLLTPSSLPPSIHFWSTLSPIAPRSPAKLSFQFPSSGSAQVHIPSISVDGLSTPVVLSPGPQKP
# Outline: as §1
# [5] = biological target: T3, ERG (Homo sapiens, UniProt P11308 1-479)
# T3 sequence: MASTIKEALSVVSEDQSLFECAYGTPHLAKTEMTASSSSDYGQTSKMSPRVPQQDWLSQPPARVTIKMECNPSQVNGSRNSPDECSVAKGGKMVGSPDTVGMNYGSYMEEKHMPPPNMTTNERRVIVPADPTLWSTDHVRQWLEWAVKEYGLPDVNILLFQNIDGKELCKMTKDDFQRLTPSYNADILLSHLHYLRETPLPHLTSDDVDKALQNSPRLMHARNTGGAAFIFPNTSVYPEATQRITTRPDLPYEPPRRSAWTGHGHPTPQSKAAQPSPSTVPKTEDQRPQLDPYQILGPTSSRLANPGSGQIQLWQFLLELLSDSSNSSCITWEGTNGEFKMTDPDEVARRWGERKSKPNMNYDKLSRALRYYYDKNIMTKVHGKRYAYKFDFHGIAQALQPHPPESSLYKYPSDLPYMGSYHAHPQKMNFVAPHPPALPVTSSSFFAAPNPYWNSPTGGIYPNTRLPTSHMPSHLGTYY
# Outline: as §1
# [6] = biological target: ELF1 (Homo sapiens, UniProt P32519 1-619)
# Outline: as §1
# [7] = biological target: T4, FEV (Homo sapiens, UniProt Q99581 1-238)
# T4 sequence: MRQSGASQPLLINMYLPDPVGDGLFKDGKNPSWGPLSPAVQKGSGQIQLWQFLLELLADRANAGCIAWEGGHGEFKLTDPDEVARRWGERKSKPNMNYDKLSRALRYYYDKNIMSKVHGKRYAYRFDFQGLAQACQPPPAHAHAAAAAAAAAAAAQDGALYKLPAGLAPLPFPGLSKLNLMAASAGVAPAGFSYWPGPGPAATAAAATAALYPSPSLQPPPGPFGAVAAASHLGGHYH
# Outline: as §1
# [8] = biological target: T5, ETV2 (Homo sapiens, UniProt O00321 1-342)
# T5 sequence: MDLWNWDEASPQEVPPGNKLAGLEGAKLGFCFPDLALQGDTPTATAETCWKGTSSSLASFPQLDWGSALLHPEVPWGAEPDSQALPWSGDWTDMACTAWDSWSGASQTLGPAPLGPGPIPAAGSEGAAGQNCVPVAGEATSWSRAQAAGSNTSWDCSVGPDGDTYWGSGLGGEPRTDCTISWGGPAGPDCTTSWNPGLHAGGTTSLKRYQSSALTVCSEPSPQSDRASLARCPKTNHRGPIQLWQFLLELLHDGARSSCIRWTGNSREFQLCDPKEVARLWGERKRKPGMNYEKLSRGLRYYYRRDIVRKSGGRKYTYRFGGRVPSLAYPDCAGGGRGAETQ
# Outline: as §1
# [9] = biological target: CRX (Homo sapiens, UniProt O43186 1-299)
# Outline: as §1
# [10] = biological target: T6, ETV3L (Homo sapiens, UniProt Q6ZN32 1-361)
# T6 sequence: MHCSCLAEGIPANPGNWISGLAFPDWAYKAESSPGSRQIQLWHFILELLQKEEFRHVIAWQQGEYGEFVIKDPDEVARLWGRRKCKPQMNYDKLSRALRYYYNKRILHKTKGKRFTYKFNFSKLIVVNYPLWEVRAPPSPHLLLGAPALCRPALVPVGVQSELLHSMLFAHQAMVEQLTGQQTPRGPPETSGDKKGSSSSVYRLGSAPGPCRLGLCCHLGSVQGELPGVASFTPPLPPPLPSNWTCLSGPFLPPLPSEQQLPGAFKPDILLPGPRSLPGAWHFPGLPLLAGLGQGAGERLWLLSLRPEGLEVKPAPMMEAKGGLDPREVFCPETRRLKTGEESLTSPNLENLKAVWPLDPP
# Outline: as §1
# [11] = biological target: T7, ETV7 (Homo sapiens, UniProt Q9Y603 1-341)
# T7 sequence: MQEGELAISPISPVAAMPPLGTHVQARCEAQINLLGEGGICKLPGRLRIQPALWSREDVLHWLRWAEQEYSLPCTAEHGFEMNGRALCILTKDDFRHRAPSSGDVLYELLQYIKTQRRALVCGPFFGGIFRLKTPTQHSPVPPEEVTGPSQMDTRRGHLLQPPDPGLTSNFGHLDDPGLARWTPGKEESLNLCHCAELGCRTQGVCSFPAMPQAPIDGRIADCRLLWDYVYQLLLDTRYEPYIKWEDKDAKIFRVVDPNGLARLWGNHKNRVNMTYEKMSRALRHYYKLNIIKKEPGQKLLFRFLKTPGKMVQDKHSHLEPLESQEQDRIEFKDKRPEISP
# Outline: as §1
# [12] = biological target: T8, ETV3 (Homo sapiens, UniProt P41162-2 1-143)
# T8 sequence: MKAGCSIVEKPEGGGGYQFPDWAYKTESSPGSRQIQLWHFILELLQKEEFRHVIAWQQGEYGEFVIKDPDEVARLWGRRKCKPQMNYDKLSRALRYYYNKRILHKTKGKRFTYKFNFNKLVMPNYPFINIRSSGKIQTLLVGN
# Outline: as §1
# Sequence of ELF4 (Q99607 whole entry): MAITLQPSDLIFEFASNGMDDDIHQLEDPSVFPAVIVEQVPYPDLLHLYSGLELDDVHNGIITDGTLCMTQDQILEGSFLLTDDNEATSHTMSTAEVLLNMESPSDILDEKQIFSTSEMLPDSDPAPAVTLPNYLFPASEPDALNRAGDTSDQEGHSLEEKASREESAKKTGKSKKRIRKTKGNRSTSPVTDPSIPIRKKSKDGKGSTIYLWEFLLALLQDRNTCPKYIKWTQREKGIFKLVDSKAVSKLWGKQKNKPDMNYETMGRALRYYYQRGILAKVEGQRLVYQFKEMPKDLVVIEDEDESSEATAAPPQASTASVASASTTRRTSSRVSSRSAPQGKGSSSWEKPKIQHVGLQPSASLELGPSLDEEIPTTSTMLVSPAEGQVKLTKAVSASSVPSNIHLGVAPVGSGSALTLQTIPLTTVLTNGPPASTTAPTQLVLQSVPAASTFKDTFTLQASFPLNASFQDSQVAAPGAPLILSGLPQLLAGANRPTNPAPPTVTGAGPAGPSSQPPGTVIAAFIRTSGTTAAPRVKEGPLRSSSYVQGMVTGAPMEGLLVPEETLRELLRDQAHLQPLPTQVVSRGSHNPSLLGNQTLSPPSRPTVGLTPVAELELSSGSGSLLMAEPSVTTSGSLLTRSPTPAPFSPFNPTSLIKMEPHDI
# Sequence of SPIB (Q01892 whole entry): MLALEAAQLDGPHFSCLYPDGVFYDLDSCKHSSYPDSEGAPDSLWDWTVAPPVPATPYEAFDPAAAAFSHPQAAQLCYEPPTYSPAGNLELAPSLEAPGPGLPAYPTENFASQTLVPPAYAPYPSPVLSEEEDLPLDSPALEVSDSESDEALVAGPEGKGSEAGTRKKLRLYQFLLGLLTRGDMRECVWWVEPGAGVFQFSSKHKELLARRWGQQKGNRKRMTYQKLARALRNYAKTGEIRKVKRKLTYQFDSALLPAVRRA
# Sequence of CRX (O43186 whole entry): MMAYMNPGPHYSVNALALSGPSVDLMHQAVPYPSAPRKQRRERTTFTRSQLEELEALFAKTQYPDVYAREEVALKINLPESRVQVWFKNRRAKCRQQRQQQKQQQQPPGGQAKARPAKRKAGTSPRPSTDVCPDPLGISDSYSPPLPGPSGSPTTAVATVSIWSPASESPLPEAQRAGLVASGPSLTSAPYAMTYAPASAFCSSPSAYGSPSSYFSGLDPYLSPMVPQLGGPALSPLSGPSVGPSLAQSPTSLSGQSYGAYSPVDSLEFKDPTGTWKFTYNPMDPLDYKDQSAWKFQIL
# Sequence of ELF1 (P32519 whole entry): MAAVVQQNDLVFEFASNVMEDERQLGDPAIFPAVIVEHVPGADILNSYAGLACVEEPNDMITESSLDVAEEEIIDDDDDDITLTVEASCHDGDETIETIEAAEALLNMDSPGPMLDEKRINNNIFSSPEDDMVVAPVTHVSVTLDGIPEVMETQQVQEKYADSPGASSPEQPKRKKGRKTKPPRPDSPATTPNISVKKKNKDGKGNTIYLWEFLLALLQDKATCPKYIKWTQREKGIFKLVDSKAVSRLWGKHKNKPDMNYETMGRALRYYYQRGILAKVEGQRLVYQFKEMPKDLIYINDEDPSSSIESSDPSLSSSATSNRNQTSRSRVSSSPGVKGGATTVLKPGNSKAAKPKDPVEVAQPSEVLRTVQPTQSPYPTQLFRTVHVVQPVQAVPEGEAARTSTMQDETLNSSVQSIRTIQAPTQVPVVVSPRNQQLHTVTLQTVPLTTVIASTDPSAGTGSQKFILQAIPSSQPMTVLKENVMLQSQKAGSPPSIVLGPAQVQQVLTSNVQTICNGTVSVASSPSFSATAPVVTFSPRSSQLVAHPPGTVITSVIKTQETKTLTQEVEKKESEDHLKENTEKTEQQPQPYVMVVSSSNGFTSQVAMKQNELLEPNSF
sequence,measurement,setting,value
ACGCCA,binding signal,[1],"1 fold enrichment (6-mer frequency, TF over GST control)"
AGGCAC,binding signal,[1],"1.03 fold enrichment (6-mer frequency, TF over GST control)"
TGCAGA,binding signal,[2],"1.03 fold enrichment (6-mer frequency, TF over GST control)"
same,binding signal,[1],"1.06 fold enrichment (6-mer frequency, TF over GST control)"
same,binding signal,[3],"1 fold enrichment (6-mer frequency, TF over GST control)"
GCATGC,binding signal,[1],"1.07 fold enrichment (6-mer frequency, TF over GST control)"
TAGGCA,binding signal,[4],"1.03 fold enrichment (6-mer frequency, TF over GST control)"
same,binding signal,[5],"1.06 fold enrichment (6-mer frequency, TF over GST control)"
same,binding signal,[6],"1.02 fold enrichment (6-mer frequency, TF over GST control)"
same,binding signal,[2],"1.02 fold enrichment (6-mer frequency, TF over GST control)"
same,binding signal,[7],"1.05 fold enrichment (6-mer frequency, TF over GST control)"
same,binding signal,[1],"1.11 fold enrichment (6-mer frequency, TF over GST control)"
same,binding signal,[3],"1.01 fold enrichment (6-mer frequency, TF over GST control)"
same,binding signal,[8],"1.19 fold enrichment (6-mer frequency, TF over GST control)"
same,binding signal,[9],"1.08 fold enrichment (6-mer frequency, TF over GST control)"
same,binding signal,[10],"1.02 fold enrichment (6-mer frequency, TF over GST control)"
same,binding signal,[11],"1.06 fold enrichment (6-mer frequency, TF over GST control)"
same,binding signal,[12],"1.01 fold enrichment (6-mer frequency, TF over GST control)"
